Data as given in PubChem BioAssay (NCI).
This is part of a sample that, as a whole, favours compounds with a hit. Of some 79,000 tested, about 15% had one in any assay. Rule as the data show it: active = growth inhibition above about 70%; inactive = the rest.

Key:
[1] = NCI Yeast Anticancer Drug Screen. Data for the rad50 strain (AID 155);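 also: 0% = growth of vehicle-only cultures of the same strain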; conditions: S. cerevisiae rad50 strain growth inhibition; at 50.0 µM; active compounds read high
In short: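 Compounds were tested on a yeast strain with an engineered DNA damage repair alteration; the reported value is growth inhibition normalised to vehicle treatment.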

[2] = NCI Yeast Anticancer Drug Screen. Data for the mec2-1 strain (AID 157); conditions: S. cerevisiae mec2-1 strain, at 50.0 µM, active compounds read high
In short: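 Strain: mec2-1 (DNA repair/cell cycle alteration). Compound exposure, then growth measured; inhibition expressed relative to vehicle.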

[3] = NCI Yeast Anticancer Drug Screen. Data for the sgs1 mgt1 strain (AID 161);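 also: 0% = growth of cultures given vehicle only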; conditions: S. cerevisiae sgs1 mgt1 strain, at 50.0 µM, active compounds read high
In short: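 Read-out: growth inhibition vs vehicle controls. Cells: mutant yeast strain deficient in DNA damage repair.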

[4] = NCI Yeast Anticancer Drug Screen. Data for the cln2 rad14 strain (AID 165);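 also: 0% = growth equal to vehicle treated cultures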; conditions: S. cerevisiae cln2 rad14 strain, at 50.0 µM, active compounds read high
In short: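 Compounds are applied to the cln2 rad14 yeast strain, and growth is then compared with that of vehicle-treated cultures to give inhibition.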

[5] = NCI Yeast Anticancer Drug Screen. Data for the bub3 strain (AID 167); conditions: S. cerevisiae bub3 mutant strain, at 50.0 µM, active compounds read high
In short: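 Growth of a checkpoint-deficient yeast mutant is measured after compound exposure. Values represent inhibition relative to vehicle.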

[6] = NCI Yeast Anticancer Drug Screen. Data for the mlh1 rad18 strain (AID 175); conditions: S. cerevisiae mlh1 rad18 strain growth inhibition; at 50.0 µM; active compounds read high
In short: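 Read-out is yeast growth inhibition, calculated against vehicle-only controls. The compound was applied to a strain engineered with DNA damage repair alterations.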

Measured: growth inhibition

COc1cccc(C=O)c1[O-].COc1cccc(C=O)c1[O-].[Zn+2]
inactive: [1] 52.4% | [2] 17.9% | [3] 56.7% | [4] 32.2% | [5] 11.8% | [6] 66%

c1ccc(-n2nc3ccc4nonc4c3n2)cc1
inactive: [1] -17.9% | [2] -20.8% | [3] -10.5% | [4] 7.4% | [5] -0.05% | [6] -1.55%

CC(=O)n1c(N)nc2ccccc21
inactive: [1] 21.3% | [2] -2.85% | [3] 6.95% | [4] 3.4% | [5] 1.45% | [6] 28.8%

O=C(Cl)C(Cl)(c1ccccc1)c1ccccc1
inactive: [1] 2.15% | [2] 13.6% | [3] 4.15% | [4] -6.9% | [5] 17.1% | [6] 3.75%

CN(C)c1ccc(/C=C(\C#N)c2c(Br)cccc2Br)cc1
inactive: [1] -20.1% | [2] -18.8% | [3] -3.65% | [4] -42.8% | [5] 3.1% | [6] -14.7%

CC1(C)N=C(C(N)=O)c2ncn(CCO)c2N1
inactive: [1] -12.4% | [2] -34% | [3] -21.6% | [4] -10.7% | [5] -9.95% | [6] -23.4%

Cc1c(O)cc(O)c(C=O)c1C
inactive: [1] 6.05% | [2] -4.2% | [3] 16.1% | [4] 4.5% | [5] -2.45% | [6] 3.1%

COc1ccc(C(c2cc3c(cc2O)OCO3)N2CCCCC2)c(OC)c1 (stereo unspecified)
inactive: [1] -31.2% | [2] -13.1% | [3] -12.2% | [4] -22.4% | [5] -2.15% | [6] -6.95%

C=C1C(=O)OC2CCC3OC(C)(C)OC3C12 (stereo unspecified)
inactive: [1] 6.2% | [2] 17.5% | [3] 15.4% | [4] -16.9% | [5] 31.9% | [6] 10.6%

COc1cc(N2C(=O)CSC2=S)cc(OC)c1OC
inactive: [1] 21.3% | [2] 12.3% | [3] 61.8% | [4] 25.4% | [5] 33.8% | [6] 23.4%

CN(C)CCC(C(=O)C(C)(C)C)c1ccccn1 (stereo unspecified)
inactive: [1] -7.2% | [2] -9.2% | [3] -5.65% | [4] -19.4% | [5] -16.9% | [6] -0.6%

CC(=O)NC(=O)CC(=O)c1ccccc1
inactive: [1] -2.2% | [2] -12.8% | [3] -13.4% | [4] 13.9% | [5] -4.7% | [6] -18.3%

O=C(Nc1ncnc2c1ncn2C1CCC(CO)O1)c1ccccc1 (stereo unspecified)
inactive: [1] -1.35% | [2] 2.15% | [3] 3.7% | [4] 7.45% | [5] 14% | [6] 16.9%

CCOC(=O)c1ncc(Cl)cc1NC(=O)CC(=O)Nc1cc(Cl)cnc1C(=O)OCC
inactive: [1] 59.8% | [2] -8% | [3] 32.5% | [4] -31.1% | [5] 1.1% | [6] 20.3%

C=CCCCCCCCCC(=O)NCC1CCCCO1 (stereo unspecified)
inactive: [1] 2.8% | [2] -0.5% | [3] 67.6% | [4] -1.35% | [5] 10.1% | [6] 58.1%

CCOC(=O)c1cnc(NCCCCCCNc2ncc(C(=O)OCC)c(=O)[nH]2)[nH]c1=O
inactive: [1] 29.7% | [2] -1.5% | [3] -3.65% | [4] -6.8% | [5] -3.1% | [6] 21.7%

CCCCCCCCCCCCCCO
inactive: [1] 21.9% | [2] -22.8% | [3] -19.7% | [4] -54.8% | [5] 1.3% | [6] 16.9%

CCOC(=O)Cc1[nH]c(C(=O)OCC)c(CC(=O)OCC)c1C(=O)OCC
inactive: [1] 6.3% | [2] 8.45% | [3] 8.3% | [4] -4.2% | [5] 0.1% | [6] 15.7%

CCc1ccc(O[Si](C)(C)C)cc1
inactive: [1] 5.35% | [2] 3.25% | [3] -15.6% | [4] -25.4% | [5] -21.9% | [6] -3.9%

CC(C)=CC(=O)OC1C2C(C)C(=O)OC2C(O)C(C)C2C=CC(=O)C21C (stereo unspecified)
inactive: [1] 3.15% | [2] -3.6% | [3] 9.6% | [4] 16.9% | [5] 11.1% | [6] 8.2%

Cc1ccc(P(=S)(c2ccc(C)c3ccccc23)c2ccc(C)c3ccccc23)c2ccccc12
inactive: [1] -8.1% | [2] -6.3% | [3] -3.4% | [4] -8.7% | [5] 0.1% | [6] -4.9%
